Assay results: PubChem BioAssay
Where “and” joins values, the source holds several entries; their conditions need not be identical. Equal entries are not always repeated. Some compounds were tested as several samples or in several runs, with calls that do not always agree. Calls of active or inactive are those of the source.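 Rule for the calls, unless noted: active = thallium flux through the channel raised or lowered by more than 3 SD from vehicle-only wells, actives on both sides; inactive = the rest.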

What was measured:
[1] = tested on: Hepatitis C virus NS3 helicase; experiment: HCV NS3 helicase inhibitors, primary screen, biochemical, fluorescence polarization, NIH Clinical Collection (AID 743270; call rule not given here); settings: NS3 helicase binding to Cy5-dT15 DNA, stronger effect = higher value, concentration not given here
[2] = biological target: Single-stranded DNA-binding protein (Escherichia coli (strain K12)) (UniProt P0AGE0); experiment: E. coli SSB displacement from DNA, counter-screen for HCV NS3 helicase inhibitor project, biochemical, fluorescence polarization, NIH Clinical Collection (AID 743271; in the data active = inhibition above about 28%); settings: stronger effect = higher value, concentration not given here
[3] = fluorescence interference in NS3h assay format, artefact control for HCV NS3 helicase inhibitor project, biochemical, NIH Clinical Collection (AID 743272; call rule not given here;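 note: HCV NS3 helicase with a Cy5 labelled single stranded DNA probe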); settings: fluorescence interference counterscreen, stronger effect = lower value
[4] = stimulators of nuclear beta-catenin in C2C12, primary screen, imaging, WNT3A-conditioned medium, mouse C2C12, NPC library (AID 1117326; in the data active = nuclear beta-catenin stimulation mostly above about 4.2%, no sharp cut-off; inactive = mostly below about 10%); settings: stronger effect = higher value
[5] = stimulators of insulin release from INS-1E, primary screen, cell-based, 5 mM glucose, NPC library (AID 1117329;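 active = compound raises insulin release from rat beta cells at 5 mM glucose, no numeric limit stated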); settings: rat INS-1E insulin secretion, at 10 µM, stronger effect = higher value
[6] = growth inhibition of GSK3B-pretreated HCT116 cells – cell-based, CellTiter-Glo, 0.2 to 20 µM (AID 1117336;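 active = compounds lowering colon cancer cell viability after pretreatment blocking the GSK3B kinase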); settings: HCT116 viability after GSK3B inhibitor, at 20 µM, stronger effect = higher value
[7] = inhibition of endothelial tube formation, primary screen, imaging, VEGF stimulated, CD31 staining, tube area, NPC library (AID 1117340;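 active = compound that reduces growth-factor-driven endothelial tube area in a mixed cell culture, no cutoff stated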); settings: VEGF-stimulated ADSC/ECFC co-culture, at 10 µM, stronger effect = higher value
[8] = glucagon-like peptide 1 release enhancers, primary assay, NCI-H716 cell line, NPC library (AID 1117341;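 active = compound raises GLP1 secretion from the human gut endocrine cells, with no numeric limit stated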); settings: NCI-H716 cells, at 10 µM, stronger effect = higher value
[9] = HCT116 colon cancer cell growth inhibition, primary screen, CellTiter-Glo luminescence, NPC library (AID 1117342;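 active = compounds that lower survival of HCT116 colon cancer cells in the luminescence readout, no numeric limit stated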); settings: at 20 µM (top of the series)
[10] = CellTiter-Glo luminescent readout of SW480 viability loss, NPC library primary (AID 1117343;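 active = compounds that lower viability of the colon cancer cells in the luminescence readout, with no numeric limit stated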); settings: CellTiter-Glo luminescence; at 20 µM (top of the series)
[11] = decreased DLD-1 cellular survival, CellTiter-Glo luminescent readout, NPC compound collection, primary HTS (AID 1117346;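 active = compounds that lower survival of DLD-1 colon cancer cells in the luminescence readout, no cutoff given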); settings: DLD-1 viability, CellTiter-Glo luminescence; at 20 µM (top of the series)
[12] = biological target: 6-phosphogluconate dehydrogenase, decarboxylating (Homo sapiens) (UniProt P52209); experiment: 6PGD enzyme inhibitors, primary screen, biochemical, human, recombinant enzyme, NADPH absorbance (AID 1159550;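 active = at least 20% inhibition of 6-phosphogluconate dehydrogenase activity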); settings: recombinant 6PGD, NADPH absorbance 341 nm; at 10 µM; stronger effect = higher value
6-phosphogluconate dehydrogenase, decarboxylating (Homo sapiens), sequence (P52209 whole entry, looked up): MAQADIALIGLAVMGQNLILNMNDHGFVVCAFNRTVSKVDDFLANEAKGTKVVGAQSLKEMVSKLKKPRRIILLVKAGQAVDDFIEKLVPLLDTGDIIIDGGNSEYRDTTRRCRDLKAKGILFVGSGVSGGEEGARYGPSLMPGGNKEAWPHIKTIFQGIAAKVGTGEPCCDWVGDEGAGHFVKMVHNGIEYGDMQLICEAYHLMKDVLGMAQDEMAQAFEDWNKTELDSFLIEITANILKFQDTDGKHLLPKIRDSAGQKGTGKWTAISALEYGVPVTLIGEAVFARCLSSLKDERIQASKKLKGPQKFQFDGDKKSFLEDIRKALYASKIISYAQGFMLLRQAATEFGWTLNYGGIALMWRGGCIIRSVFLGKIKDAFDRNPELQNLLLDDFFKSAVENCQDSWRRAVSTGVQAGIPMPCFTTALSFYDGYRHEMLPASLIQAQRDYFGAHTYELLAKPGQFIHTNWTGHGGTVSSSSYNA

[13] = sensitizers of A549 cells to miR-34 induction, primary screen, imaging, A549 dox-inducible miR-34, nuclei and caspase counts (AID 1347080;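 active = compounds whose cell count with miR-34 switched on is under 0.7 times the count with it off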); settings: A549 miR-34 inducible, Hoechst nuclei count, 48 h
[14] = survival rescue of mitochondrial mutant cells in low glucose, primary screen, MELAS cybrids, Rieske KO mouse fibroblasts, CellTiter-Glo (AID 1508586;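 active = mean z-score across replicates of 1.96 or higher in either the MELAS or the Rieske mutant cell line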;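 note: z relative to plate mean and SD of compound and empty wells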)
[15] = biological target: NAD(+) hydrolase SARM1 (Homo sapiens) (UniProt Q6SZW1); experiment: SARM1 TIR NADase inhibitors, cell lysate, NAD-Glo luminescence (AID 1508614;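 active = compound whose remaining NAD level is above about 45 nM, limit read from the data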;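 note: higher remaining NAD means stronger inhibition of SARM1 NADase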); settings: SAM-TIR HEK293T lysate NADase, at 1 µM, stronger effect = higher value
NAD(+) hydrolase SARM1 (Homo sapiens), sequence (Q6SZW1 whole entry, looked up, the tested form may be a part): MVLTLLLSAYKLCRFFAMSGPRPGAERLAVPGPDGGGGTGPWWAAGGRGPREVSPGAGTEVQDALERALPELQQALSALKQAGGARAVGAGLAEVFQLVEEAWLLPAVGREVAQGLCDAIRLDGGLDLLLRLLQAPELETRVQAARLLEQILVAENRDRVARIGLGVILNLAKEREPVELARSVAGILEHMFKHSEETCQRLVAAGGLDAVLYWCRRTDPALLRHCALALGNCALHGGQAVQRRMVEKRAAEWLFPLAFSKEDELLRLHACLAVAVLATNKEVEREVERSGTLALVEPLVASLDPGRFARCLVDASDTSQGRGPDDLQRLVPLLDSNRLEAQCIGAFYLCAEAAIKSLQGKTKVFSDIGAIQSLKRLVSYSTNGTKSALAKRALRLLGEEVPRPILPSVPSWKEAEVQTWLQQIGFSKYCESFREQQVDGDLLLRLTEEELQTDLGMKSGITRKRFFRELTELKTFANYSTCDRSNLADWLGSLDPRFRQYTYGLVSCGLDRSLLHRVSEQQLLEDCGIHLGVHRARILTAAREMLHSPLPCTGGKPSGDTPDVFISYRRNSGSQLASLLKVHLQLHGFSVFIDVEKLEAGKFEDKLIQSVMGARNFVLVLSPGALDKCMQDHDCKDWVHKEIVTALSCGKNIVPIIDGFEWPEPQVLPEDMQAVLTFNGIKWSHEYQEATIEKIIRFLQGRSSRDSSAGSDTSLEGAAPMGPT

[16] = biological target: Mitogen-activated protein kinase 7 (Homo sapiens) (UniProt Q13164); experiment: ERK5 transactivation activators in reporter cells, primary screen, cell-based, HTS (AID 1508626;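 active = luciferase signal above three times the same-plate solvent-only control wells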;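 note: luciferase driven by Gal4-ERK5 fusion binding five Gal4 sites before minimal TATA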); settings: HeLa Gal4-ERK5 transactivation, 18 h, at 5 µM, stronger effect = higher value
Mitogen-activated protein kinase 7 (Homo sapiens), sequence (Q13164 whole entry, looked up, the tested form may be a part): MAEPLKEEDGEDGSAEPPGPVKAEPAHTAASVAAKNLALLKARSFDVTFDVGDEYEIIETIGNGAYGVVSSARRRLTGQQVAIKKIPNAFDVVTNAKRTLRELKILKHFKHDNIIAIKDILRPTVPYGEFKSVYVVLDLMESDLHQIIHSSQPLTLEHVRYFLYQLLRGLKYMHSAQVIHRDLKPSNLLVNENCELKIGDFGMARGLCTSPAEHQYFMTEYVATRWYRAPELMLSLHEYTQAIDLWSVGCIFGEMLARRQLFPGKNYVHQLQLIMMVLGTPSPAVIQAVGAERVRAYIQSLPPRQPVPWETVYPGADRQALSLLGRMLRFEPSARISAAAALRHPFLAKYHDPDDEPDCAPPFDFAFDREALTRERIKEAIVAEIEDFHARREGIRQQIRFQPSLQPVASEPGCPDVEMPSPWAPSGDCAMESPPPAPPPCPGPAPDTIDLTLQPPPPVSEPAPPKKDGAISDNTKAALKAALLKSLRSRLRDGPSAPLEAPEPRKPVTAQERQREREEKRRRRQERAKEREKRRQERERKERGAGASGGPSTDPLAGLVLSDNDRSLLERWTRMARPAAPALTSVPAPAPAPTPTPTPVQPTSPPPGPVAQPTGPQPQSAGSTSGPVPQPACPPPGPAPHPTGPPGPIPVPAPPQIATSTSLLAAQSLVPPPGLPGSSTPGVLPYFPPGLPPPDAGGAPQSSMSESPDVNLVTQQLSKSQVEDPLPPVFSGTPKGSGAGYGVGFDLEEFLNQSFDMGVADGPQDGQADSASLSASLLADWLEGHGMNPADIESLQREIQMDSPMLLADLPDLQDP

F380Y = experiment: modulators of BK channel variants, profiling panel, selectivity assay, cell-based, U2OS BacMam, thallium flux, beta subunits (AID 1259406); settings: at 30 µM;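 note: initial slope of Thallos dye fluorescence rise after thallium is added; log ratio against the mean of 0.3% DMSO vehicle wells on the same plate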
F380Y/beta2Delta = experiment: as above; settings: at 30 µM
[17] = biological target: Calcium-activated potassium channel subunit alpha-1 (Homo sapiens) + Leucine-rich repeat-containing protein 26 (Homo sapiens) (UniProt Q12791+Q2I0M4); experiment: as above; settings: F380Y/Slo1WT/gamma1, at 30 µM
Calcium-activated potassium channel subunit alpha-1 (Homo sapiens) + Leucine-rich repeat-containing protein 26 (Homo sapiens), sequence (Q2I0M4 whole entry, looked up, one chain of several): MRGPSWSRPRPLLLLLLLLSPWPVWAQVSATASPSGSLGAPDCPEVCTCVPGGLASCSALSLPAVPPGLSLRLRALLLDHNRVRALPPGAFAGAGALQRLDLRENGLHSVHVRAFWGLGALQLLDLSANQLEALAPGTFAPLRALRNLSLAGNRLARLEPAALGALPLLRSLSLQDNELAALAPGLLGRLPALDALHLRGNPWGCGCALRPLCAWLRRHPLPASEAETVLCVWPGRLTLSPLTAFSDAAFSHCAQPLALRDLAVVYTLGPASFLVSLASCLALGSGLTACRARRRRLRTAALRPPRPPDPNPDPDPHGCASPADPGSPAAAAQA

[18] = differential killing of epithelial or mesenchymal cells, primary screen, imaging, PC-3E GFP, TEM4-18 mCherry, co-culture (AID 1345086;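 active = compounds killing one labelled cell type while sparing the other, by normalised counts and ratio limits, not self-fluorescent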;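 for all read-outs here: cells exposed to compound for 72 h before imaging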;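 for red/green cell ratio (normalised): normalised mesenchymal count divided by normalised epithelial count so high means epithelial killing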); settings: imaging cell counts, at 1 µM; for red/green cell ratio (normalised): actives lie on both sides, counts scaled to control wells, 1 = unselective
[19] = stronger effect = lower value, cell number ratio, induced over uninduced
[20] = measured here: relative caspase fold change +Dox/-Dox
[21] = measured here: total cells with miR-34 induction, stronger effect = lower value
[22] = measured here: total cells without miR-34 induction
[23] = MELAS cybrid survival, CellTiter-Glo 48 h, stronger effect = higher value
[24] = Rieske KO mouse fibroblast survival, CellTiter-Glo 72 h
[25] = measured here: epithelial PC-3E GFP cell survival
[26] = measured here: mesenchymal TEM4-18 mCherry cell survival

C[C@]12CCC(=O)C=C1CC[C@@H]1[C@@H]2C(=O)C[C@@]2(C)[C@H]1CC[C@]2(O)C(=O)CO
1.3%: nuclear beta-catenin stimulation ([4]; stimulation, at 2 µM)
2.11 and 1.06: fold change [13, 20]
-0.104: z-score [14, 24]
8880 and 10200: cell count [13, 22]
8700 and 9320: cell count [13, 21]
inactive: inhibition [1] -1.97% | inhibition [2] 2.76% | fluorescence ratio [3] 0.97 | nuclear beta-catenin stimulation ([4]; at 10 µM) -0.9% | insulin secretion stimulation [5] -3.1% | viability decrease [6] -9.9% | tube area decrease [7] 4.3% | GLP1 secretion stimulation [8] -2.4% | inhibition of viability [9] 4.4% | viability decrease (inhibition) [10] 6.5% | viability decrease (inhibition) [11] -2.6% | inhibition [12] 4.09% | fold change [13, 19] 0.98 and 0.917 | z-score [14, 23] 1.14 | remaining NAD [15] 10 nM | luciferase signal [16] 36 AU | log fold change Tl+ flux (F380Y) 0.0198 | log fold change Tl+ flux (F380Y/beta2Delta) 0.0238 | log fold change Tl+ flux [17] 0.0148

COc1ccc2cc(CCC(C)=O)ccc2c1
1.12: normalised cell number [18, 25]
-0.132 and -0.0567 and -0.121: z-score [14, 24]
active: viability decrease (inhibition) [11] -3.8% | log fold change Tl+ flux (F380Y) -0.158 | log fold change Tl+ flux (F380Y/beta2Delta) -0.0818
inactive: inhibition [1] -1.36% | inhibition [2] 1.05% | fluorescence ratio [3] 0.99 | nuclear beta-catenin stimulation ([4]; at 10 µM) 5.3% | insulin secretion stimulation [5] 1.5% | viability decrease [6] -7.2% | tube area decrease [7] -5.2% | GLP1 secretion stimulation [8] 0.4% | inhibition of viability [9] -6.2% | viability decrease (inhibition) [10] 4.5% | inhibition [12] -24.5% | red/green cell ratio (normalised) [18] 1.14 | z-score [14, 23] -0.0447 and 0.0297 and 0.548 | remaining NAD [15] 10 nM | luciferase signal [16] 92 AU | log fold change Tl+ flux [17] -0.0634
1.27: normalised cell number [18, 26]
3.7%: nuclear beta-catenin stimulation ([4]; stimulation, at 2 µM)

CC(C)Oc1ccc2c(=O)c(-c3ccccc3)coc2c1
0.976 and 0.611: z-score [14, 24]
1.09 and 1.31: fold change [13, 20]
-0.279 (inactive) and 1.99 (active): z-score [14, 23]
-1.4% and 0.1%: nuclear beta-catenin stimulation ([4]; stimulation, at 2 µM)
active: inhibition of viability [9] 75.7% and 54.6% | viability decrease (inhibition) [10] 58.3% and 71%
9370 and 9660: cell count [13, 22]
inactive: inhibition [1] 3.56% | inhibition [2] 5.29% | fluorescence ratio [3] 1.04 | nuclear beta-catenin stimulation ([4]; at 10 µM) 1.8% and 1% | insulin secretion stimulation [5] 1.75% and -0.3% | viability decrease [6] 45.8% and -14.2% | tube area decrease [7] -10.2% and -25.5% | GLP1 secretion stimulation [8] -2.3% and -2.1% | viability decrease (inhibition) [11] 38.2% and 30.5% | inhibition [12] 8.55% | fold change [13, 19] 0.928 and 0.917 | remaining NAD [15] 10 nM | luciferase signal [16] 56 AU | log fold change Tl+ flux (F380Y) -0.0497 | log fold change Tl+ flux (F380Y/beta2Delta) -0.052 | log fold change Tl+ flux [17] -0.0126
8700 and 8850: cell count [13, 21]

CC1=C(C(=O)O)N2C(=O)[C@@H](NC(=O)[C@H](N)c3ccccc3)[C@H]2SC1
1.36: fold change [13, 20]
0.2%: nuclear beta-catenin stimulation ([4]; stimulation, at 2 µM)
active: GLP1 secretion stimulation [8] 22.8%
inactive: inhibition [1] 8.32% | inhibition [2] 8.37% | fluorescence ratio [3] 0.97 | nuclear beta-catenin stimulation ([4]; at 10 µM) 3.8% | insulin secretion stimulation [5] -0.9% | viability decrease [6] 7.2% | tube area decrease [7] -2.6% | inhibition of viability [9] 24.3% | viability decrease (inhibition) [10] 44.6% | viability decrease (inhibition) [11] 11.8% | inhibition [12] 8.67% | fold change [13, 19] 0.846 | remaining NAD [15] 10 nM | luciferase signal [16] 40 AU | log fold change Tl+ flux (F380Y) -0.036 | log fold change Tl+ flux (F380Y/beta2Delta) -0.0767 | log fold change Tl+ flux [17] -0.0298
10900: cell count [13, 22]
9200: cell count [13, 21]

CN[C@@H]1[C@H](O)[C@H](NC)[C@H]2O[C@@]3(O)C(=O)C[C@@H](C)O[C@H]3O[C@@H]2[C@H]1O
inactive: inhibition [1] -5% | inhibition [2] -4.29% | fluorescence ratio [3] 1.01 | nuclear beta-catenin stimulation ([4]; at 10 µM) 0.2% | insulin secretion stimulation [5] -0.2% | viability decrease [6] 12.5% | tube area decrease [7] -8.4% | inhibition of viability [9] 6.2% | viability decrease (inhibition) [10] 12.1% | viability decrease (inhibition) [11] 3.7% | inhibition [12] -6.86% | red/green cell ratio (normalised) [18] 1.39 | z-score [14, 23] 0.0203 and 0.894 | remaining NAD [15] 10 nM | luciferase signal [16] 44 AU | log fold change Tl+ flux (F380Y) -0.0285 | log fold change Tl+ flux (F380Y/beta2Delta) -0.0192 | log fold change Tl+ flux [17] 0.021
3.5%: nuclear beta-catenin stimulation ([4]; stimulation, at 2 µM)
1.31: normalised cell number [18, 26]
active: GLP1 secretion stimulation [8] 23.7%
0.169 and 0.769: z-score [14, 24]
0.94: normalised cell number [18, 25]

Cc1cccc(Nc2ccncc2S(=O)(=O)NC(=O)NC(C)C)c1
-0.333: z-score [14, 24]
inactive: inhibition [1] -1.19% | inhibition [2] -0.1% | fluorescence ratio [3] 1.02 | nuclear beta-catenin stimulation ([4]; at 10 µM) -1.1% | insulin secretion stimulation [5] 5% | viability decrease [6] -8.2% | tube area decrease [7] -9.9% | GLP1 secretion stimulation [8] -2% | inhibition of viability [9] -1.7% | viability decrease (inhibition) [10] -0.7% | viability decrease (inhibition) [11] -9.6% | inhibition [12] -8.28% | fold change [13, 19] 0.955 and 0.95 | z-score [14, 23] -0.921 | remaining NAD [15] 10 nM | log fold change Tl+ flux (F380Y) 0.0355 | log fold change Tl+ flux (F380Y/beta2Delta) -0.0041 | log fold change Tl+ flux [17] -0.0447
9180 and 10600: cell count [13, 22]
0.599 and 1.15: fold change [13, 20]
-0.1%: nuclear beta-catenin stimulation ([4]; stimulation, at 2 µM)
8770 and 10100: cell count [13, 21]

CC(=O)OCC[N+](C)(C)C
2.2%: nuclear beta-catenin stimulation ([4]; stimulation, at 2 µM)
1.3: normalised cell number [18, 26]
inactive: inhibition [1] -0.45% | inhibition [2] 0.29% | fluorescence ratio [3] 1.01 | nuclear beta-catenin stimulation ([4]; at 10 µM) 0.6% | insulin secretion stimulation [5] 0.3% | viability decrease [6] -38.1% | tube area decrease [7] 19.9% | GLP1 secretion stimulation [8] -5.3% | inhibition of viability [9] 10.1% | viability decrease (inhibition) [10] 2.1% | viability decrease (inhibition) [11] -14.9% | inhibition [12] 14.7% | red/green cell ratio (normalised) [18] 1.07 | z-score [14, 23] -0.299 and 0.505 | remaining NAD [15] 10 nM | luciferase signal [16] 60 AU | log fold change Tl+ flux (F380Y) 0.0119 | log fold change Tl+ flux (F380Y/beta2Delta) -0.0134 | log fold change Tl+ flux [17] 0.00764
-0.06 and -0.687: z-score [14, 24]
1.22: normalised cell number [18, 25]
